# Results: PubChem BioAssay AID455 (Sanford-Burnham Center for Chemical Genomics, 2006)
# Out of some 10,000 compounds screened, about 20 (0.2%) were called active.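 How the source made its calls: active means a compound raising TNF-alpha-driven VCAM-1 surface staining, with its hit status upheld on visual or statistical review; inactive means the rest, including hits rejected on review.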 This excerpt belongs to a sample that is enriched for actives.
# Assay: enhancers of VCAM-1 display on endothelial cells, cell-based, plate reader, pooled HUVEC, TNFa stimulus (AID 455);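 on augmentation: 0% = TNFa plus DMSO wells and 100% = a visually confirmed top hit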
# Details: HUVEC TNFa-induced VCAM-1 immunofluorescence; active compounds read high, 100% set by best visually verified hit,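 tested at 5 µM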
row,SMILES,augmentation
1,CCC(C)(C)n1nnnc1C(c1ccc(OC)c(OC)c1)N1CCN(c2ccc(F)cc2)CC1 (stereo unspecified),inactive
2,c1ccc(Cn2nnnc2C(c2cccs2)N2CCSCC2)cc1 (stereo unspecified),inactive
3,COc1cccc(NC(=O)CN2CCN(c3ccccc3F)CC2)c1,inactive
4,CCOC(=O)C1C2C=CC3(CN(Cc4ccco4)C(=O)C13)O2 (stereo unspecified),inactive
5,CCOC(=O)C1=C(c2ccccc2)NC(=O)NC1c1ccc(N(C)C)cc1 (stereo unspecified),63.8% (active)
6,CCCCNC(=O)Cn1c(=O)n(C)c2ccccc21,inactive
7,Cc1ccc2[nH]c(=O)c(C(c3nnnn3CCc3ccccc3)N3CCOCC3)cc2c1 (stereo unspecified),inactive
8,COC(=O)Cc1cc(=O)[nH]c(Nc2nc3ccccc3o2)n1,inactive
9,CCC(=O)N1CCc2cc(S(=O)(=O)CCC(=O)Nc3c(C)n(C)n(-c4ccccc4)c3=O)ccc21,70.3% (active)
10,CCCSc1nnc(N2C(=O)CC(c3ccsc3)C3=C2CCCC3=O)s1 (stereo unspecified),inactive
11,CCCCn1c(SCc2cccnc2)nc2c1c(=O)n(C)c(=O)n2C,inactive
12,COc1ccc(C(=O)Nc2nc(C)c(C(=O)N(C)C)s2)cc1OC,inactive
13,O=C(CNC(=O)c1cccs1)NCCN1CCN(c2ccccc2F)CC1,inactive
14,CCOC(=O)c1c(NC(=O)Cn2c(=O)oc3ccccc32)oc(C)c1C(C)=O,inactive
15,CCOc1ccc(NC(=O)CCN2CCN(c3ccccc3)CC2)cc1,inactive
16,CC(=O)Nc1ccc(Cl)cc1C(=O)O,inactive
17,CCOc1ccccc1N1C(=O)CC(Sc2ncccc2C(=O)O)C1=O (stereo unspecified),inactive
18,Cc1ccc2cc3cc(C(=O)NCCN4CCOCC4)oc3nc2c1,inactive
19,Cc1noc(C)c1COc1cccc(C(=O)Oc2ccc3c(c2)OCO3)c1,inactive

row,SMILES,augmentation
1,N#CCCNCC1(c2ccccc2)CCCC1,inactive
2,CCOc1cc(C2NC(=O)N(C)C(C)=C2C(=O)OC)cc(Br)c1O (stereo unspecified),inactive
3,CCOc1ccc(NC(=O)CSc2nccn2C)cc1,inactive
4,CCCCn1nnc(NC(=O)c2cc3ccccc3o2)n1,inactive
5,O=C(NC1CCCCCC1)c1cc(S(=O)(=O)N2CCC3(CC2)OCCO3)ccc1F,inactive
6,Cc1cccc(CCNC(=O)C2CCCN(S(=O)(=O)c3cnc[nH]3)C2)c1 (stereo unspecified),inactive
7,CC(C)NC(=O)CSc1nc2ccccc2n1-c1ccccc1,inactive
8,O=C(CCSc1nc(-c2ccco2)cc(C(F)(F)F)n1)NCCc1ccccc1,inactive
9,CCOC(=O)CSc1nnc(CNC(=O)c2ccc(S(=O)(=O)N3CCCC3)cc2)n1C,inactive
10,COc1cccc(C2C(C(=O)c3cccs3)=C(O)C(=O)N2CCCn2ccnc2)c1OC (stereo unspecified),inactive
11,COc1ccc(CN2C(=O)c3ccccc3C2C(=O)NC2CCCC2)c(OC)c1 (stereo unspecified),inactive
12,O=c1cc(NCc2ccccc2)nc2n1CCCS2,inactive
13,O=C(C1CC1)N1CCc2cc(Br)cc(S(=O)(=O)N3CCOCC3)c21,inactive
14,CCOC(=O)c1[nH]c2ccccc2c1NC(=O)C(CC)CC,inactive
15,CC(O)c1nc2ccccc2n1C1CCCCC1 (stereo unspecified),inactive
16,CC(=O)c1ccccc1Oc1nc(CN2CCOCC2)nc2scc(-c3cccs3)c12,inactive
17,CCC(=O)N1CCc2cc(S(=O)(=O)CCC(=O)Nc3ccc(C)c(F)c3)ccc21,inactive
18,COc1ccc(-c2oc3ncn(CCN4CCOCC4)c(=N)c3c2-c2ccc(OC)cc2)cc1,inactive
19,COCCn1c(CN2CCN(c3cccc(Cl)c3)CC2)nc2c1c(=O)n(C)c(=O)n2C,inactive

row,SMILES,augmentation
1,C=CCn1c(=O)[nH]c2cc(C(=O)N3CCN(c4cc(C)ccc4C)CC3)ccc2c1=O,inactive
2,CCOC(=O)C1=C(C)NC2=C(C(=O)CC(C)(C)C2)C1c1ccc(N(C)C)cc1 (stereo unspecified),inactive
3,CC(=O)SCCC(=O)Nc1ccccc1,inactive
4,O=c1c2[nH]c3ccc(Cl)cc3c2ncn1Cc1ccccn1,100% (active)
5,Cc1ccc(O)c(-c2cc3ccccc3[nH]2)c1,inactive
6,c1ccc2nc(-c3nc4ccccc4[nH]3)ccc2c1,inactive
7,Cc1cccc(NC(=O)CC2CCC2)c1,inactive
8,COc1ccc(S(=O)(=O)NCCOc2ccccc2)cc1OC,inactive
9,O=C1c2ccccc2C(Nc2ccc3nc(-c4cccnc4)[nH]c3c2)N1Cc1ccco1 (stereo unspecified),inactive
10,CCCc1[nH]nc2c1C(c1cccc(OC(=O)c3ccco3)c1)C(C#N)=C(N)O2 (stereo unspecified),inactive
11,O=C(CSc1nnc(-c2ccncc2)o1)Oc1ccccc1,inactive
12,COc1ccc(S(=O)(=O)NCc2ccc(C(=O)O)cc2)cc1,inactive
13,COc1ccc(S(=O)(=O)NCCCN2CCOCC2)c2ccccc12,inactive
14,O=C(c1ccccc1)c1ccc2nc[nH]c2c1,inactive
15,CC(C)(C)c1ccc(OCC(=O)O)cc1,inactive
16,CCN1C(=O)c2cccc3c(NC(=O)c4ccc5c(c4)OCCO5)ccc1c23,inactive
17,COc1cccc(NC(=O)N(CCCN2CCOCC2)C(C)c2cc3cccc(OC)c3o2)c1 (stereo unspecified),inactive
18,Cc1nc2cc(-n3ccc(=O)cc3)ccc2n1-c1ccccc1,inactive
